# Test results taken from PubChem BioAssay (NCATS).
# Records with an inconclusive call do not appear. Entries that show only a call come without a potency. Values without a mark were called inactive. The source made the active and inactive calls. Calls follow the shape of the dose curve; as a rule, active = well fitted inhibition curve with a large enough effect; inconclusive = small, poorly fitted or top-dose-only effect; inactive = flat fitted curve, though single readings scatter.
# Molecular target: Glutathione peroxidase 1 (Homo sapiens) (UniProt P07203)
# Experiment: Primary qHTS Assay for Inhibitors of Recombinant Selenoprotein Glutathione Peroxidase 1 (GPX1) (AID 1845191); also: nearly all actives have a fitted effect of over 65% in size
# Conditions: recombinant GPX1, GR-coupled NADPH fluorescence, 15 min; series mostly up to 48.8 µM
# From the text: Assay Provider: Elias S.J. Arner MD PhD.
# Department of Medical Biochemistry and Biophysics
# Karolinska Institutet, Solna, Stockholm, Sweden
# Selenoprotein glutathione peroxidases (GPX), like the ubiquitously expressed GPX1 and the ferroptosis modulator GPX4, enact their antioxidant activities by reducing hydroperoxides using glutathione. […] GPX1 and GPX4 inhibitors have thus shown promise as anti-cancer agents. Existing inhibitors are often promiscuous, or modulate GPX activity only indirectly, so novel direct inhibitors identified through screening against GPX1 and GPX4 could be valuable. Here, we developed optimized glutathione reductase (GR)-coupled GPX assays for the biochemical high-throughput screen (HTS) of almost 12,000 compounds with known mechanisms of action. Initial hits were triaged using a GR counter-screen, assessed for isoform specificity using a separate GPX2 assay, and were assessed for general selenocysteine-targeting activity using a thioredoxin reductase (TXNRD1) assay. With this suite of assays, we identified novel GPX1/GPX2- and GPX4-specific inhibitors and can here present a validated pipeline for future discovery research for selenoprotein-targeting agents.
# SEQUENCE No. (e.g., 1, 2, 3, etc.); […] (e.g., Cells, Incubation, Reagent, etc.); VALUE; DESCRIPTION.
# 1; Reagent 1; 3 uL; GPx1 enzyme or no enzyme control in 1536-well, black, solid Greiner assay plate.
# 2; Compound; 25 nL; Kalypsis pin tool (Wako USA) equipped with a 1536-well pin head.
# 3; Incubation; 30 min; room temperature.
# 4; Reagent 2; 1 uL; 10 nM GPX1, 1 mM GSH, 0.5 mM CHP, 0.5 mM NADPH, 100 nM GR, 0.01% BSA substrate
# 5; Detection; Fluorescence; ViewLux microplate reader, excitation 340 nm and emission 450 nm.
# 6; Incubation; 15 min; room temperature.
# 7; Detection; Fluorescence; ViewLux microplate reader, excitation 340 nm and emission 450 nm.
# NOTES (numbers refer to Sequence numbers above)
# 1. 3 uL of 16.66 nM GPX1 and 0.016% BSA in assay buffer (50 mM Tris-HCl, 2 mM EDTA (pH 7.5), 150 mM NaCl) was added to columns 3-48 of 1536-well assay plates using a BioRAPTR Flying Reagent Dispenser (Let's Go Robotics (LGR), Carlsbad, CA). A no-enzyme control (0.01% BSA in TES assay buffer) was added to columns 1-2.
# 2. 25 nL of test compounds and DMSO controls were added to each well with a pin tool (Kalypsys).
# 3. The assay plates were incubated for 30 minutes at room temperature.
# 4. 1 uL of master mix (500 nM glutathione reductase (GR), 5 mM reduced glutathione (GSH), 2.5 mM NADPH in assay buffer) was added. 1 uL of cumene hydroperoxide (CHP) ([2.5 mM] in 50% EtOH) was then added within 5 minutes to initiate the reaction. Final concentrations were: 10 nM GPX1, 1 mM GSH, 0.5 mM CHP, 0.5 mM NADPH, 100 nM GR, 0.01% BSA.
# 5. Initial fluorescence readout (t=0) at 340/450 nm was measured using a ViewLux multimodal detector (PerkinElmer, Waltham, MA).
# 7. Endpoint fluorescence readout (t=15) at 340/450 nm was measured 15 min after room temperature incubation.
# Sequence of Glutathione peroxidase 1 (Homo sapiens) (P07203 whole entry, looked up): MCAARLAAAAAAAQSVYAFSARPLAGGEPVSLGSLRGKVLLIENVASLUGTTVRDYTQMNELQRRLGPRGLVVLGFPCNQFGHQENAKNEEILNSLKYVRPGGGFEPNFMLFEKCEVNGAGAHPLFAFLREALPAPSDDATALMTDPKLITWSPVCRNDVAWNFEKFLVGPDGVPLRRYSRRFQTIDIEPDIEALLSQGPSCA
SMILES,Potency,"activity, negative = inhibition"
CCCCCCCCCCCCCCCCC(C(=O)O)C(O)(CC(=O)O)C(=O)O (stereo not given),inactive,
C[C@H]1COc2c(C3(N)CC3)c(F)cc3c(=O)c(C(=O)O)cn1c23,inactive,
CCCC(O)C(CC)CO (stereo not given),inactive,
Cc1ccsc1/C=C/C1=NCCCN1C,inactive,
c1ccc2[nH]ccc2c1,inactive,
COc1ccccc1OC(=O)Oc1ccccc1OC,inactive,
Cc1cc(OI)c(C(C)C)cc1-c1cc(C(C)C)c(OI)cc1C,inactive,
CCN(CC)C(=O)c1cccc(C)c1,inactive,
CCCCCCCCCCOc1cc2c(=O)c(C(=O)OCC)c[nH]c2cc1OCC,,-3.55% [at 4.49 µM]
C=CCN1C[C@H](C(=O)N(CCCN(C)C)C(=O)NCC)C[C@@H]2c3cccc4[nH]cc(c34)C[C@H]21,inactive,
CC1CC(OC(=O)c2ccccc2O)CC(C)(C)C1 (stereo not given),inactive,
C/C=C1\[C@H]2C=C(C)C[C@]1(N)c1ccc(=O)[nH]c1C2,inactive,
O=C(O)COC(=O)Cc1ccccc1Nc1c(Cl)cccc1Cl,inactive,
NC(N)=NS(=O)(=O)c1ccc(N)cc1,inactive,
C[C@@H]1O[C@@H](OC[C@H]2O[C@@H](Oc3c(-c4ccc(O)c(O)c4)oc4cc(O)cc(O)c4c3=O)[C@H](O)[C@@H](O)[C@@H]2O)[C@H](O)[C@H](O)[C@H]1O,inactive,
CCCNC(C)C(=O)Nc1c(C)csc1C(=O)OC (stereo not given),inactive,
CC(=O)N(CC(O)CO)c1c(I)c(C(=O)NCC(O)CO)c(I)c(C(=O)NCC(O)CO)c1I (stereo not given),inactive,
COc1ccc(C(=O)NCc2ccc(OCCN(C)C)cc2)cc1OC,inactive,
CC1(C)S[C@@H]2[C@H](N=CN3CCCCCC3)C(=O)N2[C@H]1C(=O)O,inactive,
CCOC(=O)[C@H](CCc1ccccc1)N[C@@H](C)C(=O)N1Cc2cc(OC)c(OC)cc2C[C@H]1C(=O)O,inactive,

SMILES,Potency,"activity, negative = inhibition"
CN1C(=O)CC(c2ccccc2)C1=O (stereo not given),inactive,
CC(=O)OCC(=O)[C@@]1(O)CC[C@H]2[C@@H]3CCC4=CC(=O)C=C[C@]4(C)[C@@]3(F)[C@@H](O)C[C@@]21C,inactive,
CCN[C@H]1CN(CCCOC)S(=O)(=O)c2sc(S(N)(=O)=O)cc21,inactive,
CCN1CC(CCN2CCOCC2)C(c2ccccc2)(c2ccccc2)C1=O (stereo not given),inactive,
CC(C)NC[C@@H](O)COc1ccc(CC(N)=O)cc1,inactive,
NCC1CCC(C(=O)Oc2ccc(CCC(=O)O)cc2)CC1 (stereo not given),inactive,
CN(C/C=C/C#CC(C)(C)C)Cc1cccc2ccccc12,inactive,
CN(C(=O)c1c(O)c2ccccc2n(C)c1=O)c1ccccc1,inactive,
Cc1cc(C)nc(NS(=O)(=O)c2ccc(N)cc2)n1,inactive,
O=C(O)CCC(=O)O,inactive,
CC(CN(C)C)C(C)(O)Cc1ccc(Cl)cc1 (stereo not given),inactive,
NC(=O)c1ccc([N+](=O)[O-])cc1Cl,inactive,
CC(C)=CCC/C(C)=C/CO,inactive,
Cc1cccc(C)c1NC(=O)CC12CCCN1CCC2,inactive,
NCc1ccc(S(N)(=O)=O)cc1,inactive,
C[N+]1(C)CCCC(OC(=O)C(O)(c2ccccc2)c2ccccc2)C1 (stereo not given),inactive,
Cn1cc(C(=O)[C@@H]2CCc3nc[nH]c3C2)c2ccccc21,inactive,
C[C@@H](N)C(=O)O,inactive,
Cc1cccc(Nc2ccccc2C(=O)O)c1C,inactive,
FC(F)(F)C(Cl)Br (stereo not given),inactive,
